Reference: PubChem BioAssay (NCI)
Where “and” joins values, the source holds several entries; their conditions need not be identical. Equal values may be shown once. The panel holds about 83,000 compounds, 20% with a hit somewhere; the sample as a whole holds those more often.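 A percent growth of 40 corresponds to 60% growth inhibition; 0 means no net growth; -100 means all cells died. Active threshold: below 10.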 Unmarked numbers belong to inactive results. Calls of active or inactive are those of the source.

How the values were obtained:
Experiment in all cases: NCI-60 one-dose screen, 48 h (100 = growth as untreated, 0 = no growth, -100 = all killed)
Conditions in all cases: 10 µM unless noted
[1] = system: NCI-H23 lung
[2] = system: NCI-H226 lung
[3] = system: NCI-H322M lung
[4] = system: HOP-62 NSCLC
[5] = system: NCI-H460 lung
[6] = system: HOP-92 NSCLC
[7] = system: NCI-H522 lung
[8] = system: A549/ATCC NSCLC
[9] = system: 786-0 renal
[10] = system: COLO 205 colon
[11] = system: DU-145 prostate
[12] = system: K-562 leukemia
[13] = system: MALME-3M melanoma
[14] = system: MDA-MB-231 breast
[15] = system: RXF 393 renal
[16] = system: SF-268 CNS
[17] = system: SF-295 CNS
[18] = system: SF-539 CNS
[19] = system: UACC-257 melanoma
[20] = system: M14 melanoma

Structure (SMILES) | growth [1] | growth [2] | growth [3] | growth [4] | growth [5] | growth [6] | growth [7] | growth [8] | growth [9] | growth [10] | growth [11] | growth [12] | growth [13] | growth [14] | growth [15] | growth [16] | growth [17] | growth [18] | growth [19] | growth [20]
O=[N+]([O-])c1cccc(-c2nnc3c(/C=C/c4ccc(F)cc4)nc4ccccc4n23)c1 | 91.7% | 98.6% | 101% | 97.9% | 90.3% | 80% | 81% | 95% | 93.5% | 126% | 98.7% | 87% | 95.7% | 94.6% | 77.2% | 87.5% | 80.8% | 66.9% | 107% | 108%
O=C(OCCOCCO)N(c1cccc(Br)c1)c1nc(SCCN2CCOCC2)nc2c1cnn2CC(Cl)c1ccc(Br)cc1 (stereo not given) | -0.582% (active) | 32.1% | 50.9% | 32.9% | 8.55% (active) | 30.9% | -40.9% (active) | 15.2% | -4.79% (active) | -42.3% (active) | 41.3% | 2.12% (active) | -29.1% (active) | 1.49% (active) | -30% (active) | 5.17% (active) | -66.6% (active) | -25.2% (active) | 2.33% (active) | -14.1% (active)
CCc1ccc(SC2c3cc(OC)ccc3Oc3nc(N)c(C#N)c(N)c32)cc1 (stereo not given) | -5.83% (active) | -6.69% (active) | -48% (active) | 1.33% (active) | 3.96% (active) | -38.5% (active) | -8.76% (active) | -41.2% (active) | -54.6% (active) | -68.9% (active) | 3.29% (active) | 0.578% (active) | -55.2% (active) | -41.4% (active) | -61.8% (active) | -4.75% (active) | -58.8% (active) | -62.1% (active) | -9.43% (active) | -14.1% (active)
Cc1cn(-c2cc(NC(=O)c3ccc(C)c(-n4cc(-c5cnc6cccnn56)nn4)c3)cc(C(F)(F)F)c2)cn1 | 56.9% | 68.8% | 106% | 80.5% | 102% | 53.9% | 81.4% | 94.3% | 95.4% | 31% | 105% | 4.65% (active) | -12.3% (active) | 24.7% | 98.1% | 112% | 93.8% | 77.7% | 22.4% | 21.5%
N#Cc1c(-c2ccc(F)cc2)nc(SCc2ccccc2)nc1N1CCNCC1 | -90.5% (active) | -58.8% (active) | -53.7% (active) | -78.8% (active) | -85.5% (active) | -92.2% (active) | -81.6% (active) | -90.9% (active) | -94% (active) | -66% (active) | -79.8% (active) | -22% (active) | -97.3% (active) | -98.5% (active) | -94.8% (active) | -31.2% (active) | -83% (active) | -99.4% (active) | -93.2% (active) | -90.2% (active)
COC(=O)c1c(C(=O)OC)c2ccc3c4ccccc4ccc3n2c1C(=O)OC | 102% | 100% | 101% | 110% | 111% | 97.5% | 100% | 97.2% | 100% | 115% | 121% | 117% | 96% | 110% | 74.9% | 103% | 93.5% | 99.3% | 101% | 102%
O=C(CSc1nc2sc3c(c2c(=O)n1-c1ccc(Cl)cc1)CCCC3)NNC(=O)c1ccc(Br)cc1 | 55.6% | 45.2% | 52.7% | 17% | 76.9% | 61.2% | 64.4% | 82.6% | 98.5% | 120% | 97.4% | 55.5% | 69.2% | 25.6% | 76% | 84.9% | 84.1% | -29.5% (active) | 98.6% | 71.9%
COc1ccc(NC(=O)N/N=C/c2c[nH]c3ccccc23)cc1 | 40% | 34.7% | 43.2% | 44.1% | 14.9% | 69.5% | -34.7% (active) | 45.6% | 44.8% | 4.05% (active) | 27.6% | 17.8% | 61.9% | 44.7% | 20.2% | 55.7% | 16.4% | -13.6% (active) | 72.9% | 29.7%
COc1ccc(N=Nc2c(N)nn3c(-c4ccc(OC)c(OC)c4)ccnc23)cc1 | 72.8% | 94.8% | 88.5% | 21.5% | 85.2% | 67.6% | 78.7% | 74% | 76.2% | 103% | 79.2% | 80.2% | 78.4% | 81.1% | 65.2% | 87.2% | 65.6% | 20.6% | 99.3% | 62.5%
COc1ccc(-c2nc3ccc(-c4nnc(SCC(=O)Nc5ccc(/C(C)=N\O)cc5)o4)cc3[nH]2)cc1 | 42.6% | 77.5% | 46.5% | 77% | 59.1% | 104% | 40.1% | 74.2% | -62.1% (active) | 107% | 71.7% | 32.4% | -20.5% (active) | 56% | -45.2% (active) | 49.4% | 97.7% | -53.4% (active) | 50.4% | 28.5%
COc1nc(N)ncc1-c1ccc2ncnc(N3CCc4cc(F)c(Cl)cc43)c2c1 | 34.2% | -40.3% (active) | 3.86% (active) | -54.4% (active) | -21.5% (active) | -23.8% (active) | 41.1% | 3.34% (active) | -74.9% (active) | -55.5% (active) | 30.6% | 31.6% | 64.3% | -22.7% (active) | -46.2% (active) | 54.2% | 17.9% | 1.76% (active) | 78.8% | 62.4%
Cc1ccc(NC(=O)N/N=C/c2c[nH]c3ccccc23)c(C)c1 | 12.6% | 12.6% | 42% | 34.4% | 5.78% (active) | 16.3% | -36.8% (active) | 14.9% | -18.4% (active) | -51.5% (active) | 12.9% | 10.5% | 52.8% | 21.1% | -12.3% (active) | 11.8% | 5.78% (active) | -5.67% (active) | 46.5% | 12.5%
CSc1ccc(OCc2nc3ccccc3n2-c2cccc(NS(C)(=O)=O)c2)cc1 | 92.3% and 81.1% | 100% and 88.1% | 106% and 105% | 114% and 75.1% | 114% and 73.3% | 80.1% and 93.1% | 105% and 96.7% | 104% and 87.1% | 114% and 97.3% | 120% and 91.4% | 103% and 67.1% | 94.4% and 106% | 95.3% and 84.1% | 118% and 57.3% | 81.7% and 84.1% | 92.4% and 101% | 106% and 96.5% | 93.2% and 89.5% | 116% and 107% | 119% and 81.6%
CC1(C)CC(=O)C2=C(C1)OC(N)=C(c1nc3ccccc3[nH]1)C2c1ccc(Cl)cc1 (stereo not given) | 46.5% and 106% | 65.7% and 123% | 51.3% and 101% | 87% and 116% | 57% and 112% | 54.8% and 119% | 55% and 111% | 64.6% and 115% | 62.1% and 102% | 78.8% and 121% | 74% and 99.8% | 61.5% and 104% | 41.8% and 97.3% | 79.1% and 105% | 55% and 106% | 67.8% and 102% | 22.9% and 103% | 29.3% and 106% | 97.4% and 109% | 85.6% and 118%
N#CC1=C(c2ccco2)Nc2c(c(-c3ccccc3)nn2-c2ccccc2)C12C(=O)Nc1ccc(Cl)cc12 (stereo not given) | 45.6% | -9.04% (active) | 50.7% | -47.9% (active) | 0.156% (active) | -0.851% (active) | 0.0636% (active) | -37.1% (active) | -14.5% (active) | 79.6% | 42.3% | 9.86% (active) | 22.3% | -4.25% (active) | 57.9% | 11% | 6.91% (active) | -30.3% (active) | 56.4% | 22.4%
